# Experimental data as given in PubChem BioAssay AID651599 (National Center for Advancing Translational Sciences (NCATS), 2012).
# Inconclusive results are not listed. A call without a number means that no potency is given here. Activity calls are given as the source filed them. The call rests on the fitted dose curve; in most records, active means well fitted inhibition curve with a large enough effect; inconclusive means small, poorly fitted or top-dose-only effect; inactive means no such curve, though single readings can be large or run the other way.
# Biological target: Tumor susceptibility gene 101 protein (Homo sapiens) (UniProt Q99816)
# Assay: qHTS Assay for Iinhibitors of HIV-1 Budding by Blocking the Interaction of PTAP/TSG101: Hit Validation in TR assay
# Settings: Tsg101 binding domain + Texas Red-labeled PTAP peptide, fluorescence polarization, 20 min; series mostly up to 57.5 µM
# How it was run: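 Fluorescence polarization: Tsg101 binding domain (10 uM final) with Texas Red-labelled PTAP peptide (50 nM final) in HEPES pH 7.5, 0.15 M NaCl, Tween 20, EDTA, TCEP; 20 min binding at room temperature after compound addition.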
# Potency means the concentration at half of the fitted maximal effect.
# Chain of Tumor susceptibility gene 101 protein (Homo sapiens) (Q99816 whole entry, looked up): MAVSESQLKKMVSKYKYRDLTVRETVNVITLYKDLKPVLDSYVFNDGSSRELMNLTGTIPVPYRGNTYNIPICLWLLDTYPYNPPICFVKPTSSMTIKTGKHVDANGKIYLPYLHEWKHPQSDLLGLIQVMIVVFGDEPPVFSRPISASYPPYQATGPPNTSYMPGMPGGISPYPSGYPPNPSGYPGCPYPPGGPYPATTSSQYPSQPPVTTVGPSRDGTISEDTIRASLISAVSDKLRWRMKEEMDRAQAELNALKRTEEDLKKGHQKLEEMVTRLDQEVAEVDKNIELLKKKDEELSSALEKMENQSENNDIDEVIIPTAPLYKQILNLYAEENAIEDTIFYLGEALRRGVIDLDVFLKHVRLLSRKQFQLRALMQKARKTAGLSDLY
row,Compound,Potency
1,CC(=O)c1cccc(-n2nnnc2SCC(=O)Nc2cc(C)on2)c1,inactive
2,Nc1c(C(=O)C2CC2)sc2nc(-c3ccccc3)cc(C(F)(F)F)c12,inactive
3,N#Cc1cccc(NC(=O)CSc2ccc3c4c(cccc24)C(=O)c2ccccc2-3)c1,inactive
4,CCc1ccc(/C=C2/C(=O)N(C)C(=S)N2CC(=O)OC)s1,inactive
5,Cc1cc([N+](=O)[O-])ccc1-c1ccc(/C=N/NC(=O)Cc2ccccc2)o1,inactive
6,Fc1ccc(C2=CC(c3ccc(Br)o3)n3ncnc3N2)cc1 (centres undefined),inactive
7,CC(C)CSC1=NSC2=NC(=O)/C(=C\c3coc4ccccc4c3=O)C(=N)N12,inactive
8,CCOc1ccc(S(=O)(=O)N2CCc3cc(OC)c(OC)cc3C2)cc1,inactive
9,O=c1cc2oc3cc(O)c(O)cc3c(-c3ccccc3O)c-2cc1O,16.3 µM (active)
10,c1ccc(-c2cn3nc(-c4ccccc4)c(-c4ccccc4)nc3n2)cc1,inactive
11,CCCCCn1nc(-c2ccccc2)c2nc3ccccc3nc21,inactive
12,Cc1cc(NS(=O)(=O)c2ccc(NC(=O)COc3c(C)cc(Br)cc3C)cc2)no1,inactive
13,Clc1ccc(-c2nnc3sc(-c4ccc(Br)o4)nn23)cc1,inactive
14,CN1C(=O)NC(c2ccccc2[N+](=O)[O-])C2=C1CCCC2=O (centres undefined),inactive
15,Cc1cc(/C=C2\SC(=S)NC2=O)c(C)n1-c1ccccc1,inactive
16,Oc1ccc2ccccc2c1N=Nc1nccs1,inactive
17,Cc1cc(C=C2C(=O)c3ccccc3C2=O)c(C)n1-c1ccc(Cl)cc1,inactive
18,Cc1ccc(C2C=C(c3ccc(Cl)cc3)Nc3nc(NS(=O)(=O)c4ccccc4)nn32)cc1 (centres undefined),inactive
19,O=c1ccc2cc3c4c(c2o1)CCCN4CCC3,inactive
20,CSC1=NSC2=NC(=O)/C(=C/c3coc4ccc(O)cc4c3=O)C(=N)N12,inactive

row,Compound,Potency
1,Cc1ccc(-c2cccc(NC(=O)C3C4C=CC(C4)C3C(=O)O)c2)o1 (centres undefined),inactive
2,CC(C)(C)c1ccc(C2C3=C(CCCC3=O)NC3=C2C(=O)c2ccccc23)cc1 (centres undefined),inactive
3,CCc1cccc2cc3c(N)c(C(=O)Nc4ccc(S(=O)(=O)N5CCCC5)cc4)sc3nc12,inactive
4,O=C1CCNc2ccc(-c3ccccc3)cc21,inactive
5,COc1ccc(C2=CC(c3ccco3)n3ncnc3N2)cc1 (centres undefined),inactive
6,O=[N+]([O-])c1cc(Cl)cc(/C=N/NC(=S)Nc2ccc(S(=O)(=O)N3CCOCC3)cc2)c1O,inactive
7,CC(=O)Nc1ccc(Nc2c3c4c(cccc4n(C)c2=O)C(=O)c2ccccc2-3)cc1,inactive
8,CCc1cccc(CC)c1NC(=O)CSc1nnc(C2CC2)n1C,inactive
9,Cc1nc2ccccc2n2c(O)c(CC(=O)O)cc12,inactive
10,O=C(O)CCNc1ccc(NCCC(=O)O)c2c1C(=O)c1ccccc1C2=O,inactive
11,O=C1/C(=N\S(=O)(=O)c2cccs2)C([n+]2ccccc2)=C([O-])c2ccccc21,inactive
12,CCN(CC)c1ccc(/C=c2\sc3nc4ccccc4n3c2=O)c(O)c1,inactive
13,COc1ccc(/C=c2\s/c(=C/C(=O)c3ccc(C)cc3)[nH]c2=O)c(OC)c1,inactive
14,Cc1c2cc(O)c(=O)cc-2oc2cc(O)c(O)cc12,inactive
15,COCCN(CCOC)Cc1c(O)ccc2c1O/C(=C\c1ccco1)C2=O,inactive
16,CC(=O)Nc1ccc2nc3c(=O)[nH]c(=O)[nH]c3nc2c1,inactive
17,COc1cccc2c1C(=O)c1c(O)c3c(c(O)c1C2=O)C[C@@](O)(C(C)=O)C[C@@H]3O[C@H]1C[C@H](N)[C@H](O)[C@H](C)O1,20.6 µM (active)
18,COc1ccc(OC)c(-c2c3cc(O)c(=O)cc-3oc3cc(O)c(O)cc23)c1,32.6 µM (active)
19,CCN(CC)C(=O)Cn1c(=O)c2ccccc2n2c(=S)sc(-c3cccc(C)c3)c12,inactive
